SMILES strings stand for the structures. Results filed as inconclusive are left out. Calls of active or inactive are those of the source. Calls come from the whole dose curve; as a rule, active = well fitted activation curve with a large enough effect in the main read-out, with a control signal flat (not every such curve was filed as active); inconclusive = small, poorly fitted or top-dose-only effect, or effect the other way, or a change in a side signal; inactive = flat fitted curve, though single readings scatter.

The assay deals with 3',5'-cyclic-AMP phosphodiesterase 4B (Homo sapiens) (UniProt Q07343). Description: qHTS Assay for Inhibitors of PDE-IV (AID 607). The following applies: HEK293 ACTOne CNG channel cells, membrane potential fluorescence; series mostly up to 22.9 µM. The method, boiled down: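 Live HEK293 cells with a modified cyclic nucleotide-gated (CNG) channel report intracellular cAMP via membrane-potential dye fluorescence (ex 535/em 590 nm). Endogenous PDE-IV was targeted. Compounds were tested at up to 22.9 uM final; RO 20-1724 100 uM served as control.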
On the technique in general: In qHTS, concentration-response curves come from the screen itself.

Sequence of 3',5'-cyclic-AMP phosphodiesterase 4B (Homo sapiens) (Q07343 whole entry, looked up): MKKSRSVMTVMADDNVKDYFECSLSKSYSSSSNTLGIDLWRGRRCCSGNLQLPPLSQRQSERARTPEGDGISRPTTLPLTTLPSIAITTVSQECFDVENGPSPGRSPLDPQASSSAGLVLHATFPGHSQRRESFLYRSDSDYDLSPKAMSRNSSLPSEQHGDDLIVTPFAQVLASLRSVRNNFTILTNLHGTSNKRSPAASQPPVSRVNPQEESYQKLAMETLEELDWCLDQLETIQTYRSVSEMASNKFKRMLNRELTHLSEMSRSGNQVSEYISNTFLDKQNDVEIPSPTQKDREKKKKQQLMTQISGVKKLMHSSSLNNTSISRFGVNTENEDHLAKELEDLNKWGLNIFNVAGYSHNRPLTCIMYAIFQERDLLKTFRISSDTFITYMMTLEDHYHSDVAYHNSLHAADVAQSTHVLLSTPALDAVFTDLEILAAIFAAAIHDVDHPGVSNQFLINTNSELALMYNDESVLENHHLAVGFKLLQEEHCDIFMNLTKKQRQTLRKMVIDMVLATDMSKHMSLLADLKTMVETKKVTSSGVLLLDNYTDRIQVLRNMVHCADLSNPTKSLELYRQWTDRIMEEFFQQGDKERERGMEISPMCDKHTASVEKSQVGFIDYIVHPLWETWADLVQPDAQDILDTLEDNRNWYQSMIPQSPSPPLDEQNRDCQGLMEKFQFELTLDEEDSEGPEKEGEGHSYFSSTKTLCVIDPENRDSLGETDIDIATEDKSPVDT

For `COC1=C(OC)C(=O)c2ccccc2C1=O`, the outcome was inactive.

Take `O=C(O)Cc1ccc(-c2ccccc2)cc1`: the call was inactive.

On to `O=C(Nc1cccc(C(=O)Nc2ccc(S(=O)(=O)O)c3cc(S(=O)(=O)O)cc(S(=O)(=O)O)c23)c1)Nc1cccc(C(=O)Nc2ccc(S(=O)(=O)O)c3cc(S(=O)(=O)O)cc(S(=O)(=O)O)c23)c1`, for which the result was inactive.

In the case of `N.N.O=C(O)C1(C(=O)O)CCC1.[Pt]`, the call was inactive.

Take `CN(C)C(N)=NCCC[C@H](N)C(=O)O`: the call was inactive.

In the case of `COc1ccccc1N1CCN(CCCCNS(=O)(=O)c2cccc3c(N(C)C)cccc23)CC1`, the compound was classed as inactive.

Turning to `CCCN(CC1CC1)c1nc(C)nc(Nc2c(Cl)cc(Cl)cc2Cl)c1Cl`, the compound was called inactive.

With `Cc1ccc(C(=O)c2ccc(CC(=O)O)n2C)cc1`, the compound was classed as inactive.

With `N=c1ccn2c(n1)O[C@H]1[C@H](O)[C@@H](CO)O[C@H]12`, the outcome was inactive.

Regarding `O=c1[nH]c2cc([N+](=O)[O-])c([N+](=O)[O-])cc2[nH]c1=O`, the call was inactive.

With `N#C/C(=C\c1ccc(O)c(O)c1)C(=O)NCc1ccccc1`, the result was inactive.

Consider `N#C/C(=C\c1ccc(O)c(O)c1)C(=O)NCCCc1ccccc1`, for which the call was inactive.

On to `Cc1c(N)c(=O)n(-c2ccccc2)n1C`, for which the call was inactive.

As for `c1ccc(-c2ccccn2)nc1`, the compound was called inactive.

In the case of `Cc1nc2sccn2c(=O)c1CCN1CCC(=C(c2ccccc2)c2ccc(F)cc2)CC1`, the outcome was inactive.

Turning to `Clc1ccc(N2CCN(Cc3c[nH]c4ncccc34)CC2)cc1`, the compound was called inactive.

For `O=C(c1cc(O)c(O)c([N+](=O)[O-])c1)c1ccccc1F`, the compound was called inactive.

`COC(=O)c1c(C)[nH]c(C)c1C(=O)c1ccccc1Cc1ccccc1`: the result was inactive.

The record behind these values is PubChem BioAssay (NCATS).
